# Experimental data: PubChem BioAssay (EPA / NIEHS)
# Inconclusive results are not listed. Active and inactive are the calls of the source. How the source made its calls: active means hit-call score of the fitted dose curve at least 0.9, where 1 is the maximum; inconclusive means response in the unintended direction; inactive means score below 0.9.
# Target: human Matrix Metalloproteinase-1 (MMP1), MMP1 (gene 4312) (UniProt P03956)
# Assay: NVS_ENZ_hMMP1: NovaScreen (NVS) Enzymatic Assay for human Matrix Metalloproteinase-1 (MMP1) (AID 2283181)
# Procedure: NVS_ENZ_hMMP1 is a biochemical, single-readout assay that uses extracted gene-proteins in a cell-free assay. Measurements were taken 1 hour after chemical dosing in a 96-well plate.NVS_ENZ_hMMP1 is one of one assay component(s) measured or calculated from the NVS_ENZ_hMMP1 assay. It is designed to make measurements of enzyme activity, a form of enzyme reporter, as detected with fluorescence intensity signals by Fluorescence technology.Data from the assay component NVS_ENZ_hMMP1 was analyzed into 1 assay endpoint. This assay endpoint, NVS_ENZ_hMMP1, was analyzed in the positive analysis fitting direction relative to DMSO as the negative control and baseline of activity. Using a type of enzyme reporter, loss-of-signal activity can be used to understand changes in the enzymatic activity as they relate to the gene MMP1. Furthermore, this assay endpoint can be referred to as a primary readout, because this assay has produced multiple assay endpoints where this one serves a enzymatic activity function. To generalize the intended target to other relatable targets, this assay endpoint is annotated to the protease intended target family, where the subfamily is matrix metalloproteinase.
# Binding assays used specific radioligands (tritiated, iodinated) with non-radioactive competitive displacement ligands in agonist or antagonist protocols (as indicated) and various reference compounds and inhibitors to titrate specific binding to receptors and transporters. Most enzyme assays (CYPs, kinases, phosphatases, proteases, HDACs) used recombinant protein and specific substrates (fluorescence mostly, some colorimetric and radioactive) and inhibitors, followed by a biochemical separation of substrate and product. All assays for the biochemical HTS were initially run in duplicate at a single concentration (10 uM for CYP450 assays and 25 uM for all others). Assay-chemical combinations meeting a pre-defined threshold (e.g., 30% inhibition and other criteria defined below) were then run in singleton concentration-response format with maximum concentration of 20 uM for CYPs and 50 uM for all others. Each assay was run with positive and negative controls, and concurrent controls on every plate. The follow-up (secondary) screen tested active chemical-pairs in concentration series, as well as a few additional assays not tested in the primary screen, some selected negative inactives, and several cases re-run in the concentration series for confirmatory purposes.
# Chain of human Matrix Metalloproteinase-1 (MMP1), MMP1 (gene 4312) (P03956 whole entry, looked up): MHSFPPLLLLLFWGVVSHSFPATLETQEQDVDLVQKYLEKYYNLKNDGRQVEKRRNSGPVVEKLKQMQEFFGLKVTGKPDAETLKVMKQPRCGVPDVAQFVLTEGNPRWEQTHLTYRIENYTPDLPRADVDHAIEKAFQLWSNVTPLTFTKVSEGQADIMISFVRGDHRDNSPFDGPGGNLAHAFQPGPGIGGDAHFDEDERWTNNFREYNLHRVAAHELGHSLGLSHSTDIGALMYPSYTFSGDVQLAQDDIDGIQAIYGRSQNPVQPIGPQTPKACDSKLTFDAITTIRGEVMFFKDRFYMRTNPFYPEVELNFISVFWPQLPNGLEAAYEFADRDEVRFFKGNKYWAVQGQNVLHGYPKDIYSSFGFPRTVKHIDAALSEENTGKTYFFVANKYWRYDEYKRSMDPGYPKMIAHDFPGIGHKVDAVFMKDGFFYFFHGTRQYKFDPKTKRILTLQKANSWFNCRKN
SMILES,outcome,AC50
CO[C@@H]1COCC[C@@H]1N[C@@H]1CC[C@@](C(=O)N2CCc3ncc(C(F)(F)F)cc3C2)(C(C)C)C1,inactive,
COc1ccc2sc(C(=O)Nc3nnn[nH]3)c(OC(C)C)c2c1,inactive,
O=C(O)c1cccnc1,inactive,
Nc1ccc(C(=O)O)cc1,inactive,
CCc1cc(SCc2sc(-c3ccc(C(F)(F)F)cc3)nc2CN2CCN(c3ccc(OC)cc3)CC2)ccc1OCC(=O)O,,1.06 µM (active)
CCc1nn(C2CCCCC2)c2cc(C3(C#N)CCC(C(=O)O)CC3)ccc12 (stereo not given),,12.1 µM (active)
O=C(O)c1cccc(C(=O)O)c1,,13 µM (active)
CCc1cc(C2=C(C(=O)O)N(c3ccccc3C(F)(F)F)S(=O)(=O)c3ccccc32)cc2c1OCO2,,12.3 µM (active)
CN(C)c1ccc(N=NS(=O)(=O)O)cc1,inactive,
CN1CCN(Cc2cc(-c3ccc4[nH]c(=O)oc4c3)co2)[C@@H](c2ccc(F)cc2)C1,,10.5 µM (active)
CCN(Cc1cccc(S(=O)(=O)O)c1)c1ccc(C(=C2C=CC(=[N+](CC)Cc3cccc(S(=O)(=O)O)c3)C=C2)c2ccccc2S(=O)(=O)[O-])cc1,inactive,
CC(C)(c1cc(Br)c(O)c(Br)c1)c1cc(Br)c(O)c(Br)c1,inactive,
CCCCCCCCCCCCCCCCOS(=O)(=O)O,,4.54 µM (active)
C=CCCCCCCCCCCCC,inactive,
CCCCCCCCCC,inactive,
COCCOCCOC,inactive,
CC(=O)O[C@]1(C(C)=O)CC[C@H]2[C@@H]3C=C(Cl)C4=CC(=O)[C@@H]5C[C@@H]5[C@]4(C)[C@H]3CC[C@@]21C,inactive,
COc1ccc([N+](=O)[O-])cc1N,,10.8 µM (active)
CC(=O)OC1CC(C)OC(C)O1 (stereo not given),inactive,
CN(C)C(=O)C1(N2CCCCC2)CCN(CC[C@@]2(c3ccc(Cl)c(Cl)c3)CN(C(=O)c3ccccc3)CCO2)CC1,,17.1 µM (active)

SMILES,outcome,AC50
CNS(=O)(=O)c1cc(C(=O)N2CCC(CCN3C4CCC3CC(n3c(C)nc5ccccc53)C4)(c3cccc(F)c3)CC2)c(Cl)cc1F (stereo not given),,16.7 µM (active)
CC(=O)NC1(c2cccc(F)c2)CCN(CC[C@@]2(c3ccc(Cl)c(Cl)c3)CN(c3ccccc3)C(=O)CO2)CC1,inactive,
Cc1cc(=O)[nH]c(=S)[nH]1,inactive,
c1ccc2n[nH]nc2c1,inactive,
CC(=O)S[C@H](C(=O)N[C@H]1Cc2ccccc2[C@H]2CCC[C@@H](C(=O)O)N2C1=O)C(C)C,inactive,
CCOC(=O)O[C@H](C)OC(=O)c1ccc2c(c1)cc(C(=O)NC1CCN(C(C)C)CC1)n2Cc1cc(-c2ccc(Cl)s2)on1,inactive,
CCCCc1nc2cccnc2n1Cc1ccc(-c2ccccc2-c2nnn[nH]2)cc1,,2.25 µM (active)
CCCOC(=O)c1cc(O)c(O)c(O)c1,,16.1 µM (active)
CCC(C)c1ccccc1O (stereo not given),,11.9 µM (active)
CCCCCC(=O)O,inactive,
NCCO,inactive,
Cc1ccc(S(=O)(=O)NC(=O)NN2CCCCCC2)cc1,,6.9 µM (active)
CC(C)(C)c1csc(-c2cc3cc(OCc4ccccc4CC(=O)O)ccc3o2)n1,,22.5 µM (active)
COc1ccc2cc(S(=O)(=O)N[C@H](CC(=O)N[C@H](Cc3ccc(CN4[C@H](C)CCC[C@@H]4C)cc3)C(=O)N(C)C(C)C)c3ccc4c(c3)OCO4)ccc2c1,inactive,
NC(=O)c1nc(-c2cccc(-c3cc(F)ccc3OCC(F)(F)C(F)(F)F)c2)n[nH]1,,1.27 µM (active)
O=c1[nH]c2ccc(S(=O)CCN3CCC(Cc4ccc(F)cc4)CC3)cc2o1 (stereo not given),inactive,
O=C1c2c(O)cccc2Cc2cccc(O)c21,,15.7 µM (active)
CC(C)c1cccc(C(C)C)c1NC(=O)NS(=O)(=O)c1cc(C(C)(C)O)co1,,37.1 µM (active)
CC(C)(O)c1coc(S(=O)(=O)NC(=O)Nc2c3c(cc4c2CCC4)CCC3)c1,inactive,
Cn1cnc2c1c(=O)[nH]c(=O)n2C,inactive,
